This is a sample that favours compounds with a hit; in the whole collection about 7.4% have one here.
CRE-bla Fsk: Cell signaling CRE-BLA (Fsk stim) | AID 662, 2007 | CHO CRE-bla reporter (cAMP response element driving beta-lactamase), forskolin EC10, beta-lactamase ratio | actives 2.5% (n = 71,000) | Potency, µM (series often up to 38.2 µM), for the others: at the top dose activity change, negative = inhibition, hits mostly activators; active = well fitted activation curve with a large enough effect in the signal ratio, with a control signal flat, not every such curve was filed as active; inconclusive = small, poorly fitted or top-dose-only effect, or effect the other way, or a change in a side signal; the % refers to the signal ratio; also: potency is read from the fitted curve at half-maximal effect; % of control where 0% means no effect
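Forskolin analogue NKH 477 at EC10 stimulated CRE-driven beta-lactamase in CHO cells alongside compound dilution series. Beta-lactamase was measured with CCF4, excitation 405 nm, emission ratio 460/530 nm.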
ERK AVP inh: qHTS Assay for Inhibitors of the ERK Signaling Pathway using a Homogeneous Screening Assay | Potency, µM (series often up to 57.5 µM), inactives show at the highest dose activity, negative = inhibition, hits mostly inhibitors | HEK293-V1b, vasopressin-stimulated pERK AlphaScreen | actives 0.99% (n = 72,000); also: potency is read from the fitted curve at half-maximal effect; % is scaled to controls: 0 for no effect and ±100 for the full control effect; nearly all actives have a fitted effect of over 55% in size
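HEK293 cells stably expressing V1b receptor, seeded overnight in 1% FBS, were treated with compounds for 30 min at 37C, then stimulated 5 min with 25 nM vasopressin; phospho-ERK read by AlphaScreen SureFire after lysis.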
TSHR agonist: qHTS Assay for Agonists of the Thyroid Stimulating Hormone Receptor | Thyrotropin receptor (Homo sapiens), P16473 | HEK293-CNG-TSHR cells (CNG channel as cAMP sensor), membrane potential dye, cAMP | Potency, µM (titrated, usually from 57.1 µM), for inactives: at the top dose activation, actives largely listed as activators | actives 0.48% (n = 73,000); active = well fitted activation curve with a large enough effect in the main read-out, with a control signal flat, not every such curve was filed as active; inconclusive = small, poorly fitted or top-dose-only effect, or a change in a side signal; inactive = no such curve, though single readings can be large or run the other way; % of control where 0% means no effect;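 also: the control signal comes from parental cells without the receptor; potency is read from the fitted curve at half-maximal effect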
Target sequence (P16473 whole entry, looked up): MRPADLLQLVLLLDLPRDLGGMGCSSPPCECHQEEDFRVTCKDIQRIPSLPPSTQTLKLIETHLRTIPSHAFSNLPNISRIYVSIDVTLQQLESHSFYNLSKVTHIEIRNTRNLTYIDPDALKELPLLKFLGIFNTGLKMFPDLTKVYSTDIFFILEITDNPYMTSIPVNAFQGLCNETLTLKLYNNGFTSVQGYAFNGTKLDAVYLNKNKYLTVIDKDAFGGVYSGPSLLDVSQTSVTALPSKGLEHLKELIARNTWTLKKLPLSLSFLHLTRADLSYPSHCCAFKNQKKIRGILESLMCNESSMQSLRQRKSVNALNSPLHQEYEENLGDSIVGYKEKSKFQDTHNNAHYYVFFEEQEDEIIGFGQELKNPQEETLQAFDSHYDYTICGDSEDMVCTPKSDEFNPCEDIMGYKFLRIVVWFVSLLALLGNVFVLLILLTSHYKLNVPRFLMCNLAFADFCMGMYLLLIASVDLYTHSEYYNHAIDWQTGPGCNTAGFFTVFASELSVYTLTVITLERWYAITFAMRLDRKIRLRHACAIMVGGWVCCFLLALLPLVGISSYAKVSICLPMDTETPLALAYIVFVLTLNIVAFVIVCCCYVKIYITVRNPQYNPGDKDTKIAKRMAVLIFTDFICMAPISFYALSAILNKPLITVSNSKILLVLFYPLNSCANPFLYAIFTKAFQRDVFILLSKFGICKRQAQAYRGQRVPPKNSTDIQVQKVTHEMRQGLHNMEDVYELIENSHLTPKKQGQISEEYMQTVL
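HEK 293 cells stably expressing TSHR and a modified CNG channel, with CNG-only parental cells as counterscreen, were preloaded 60 min at room temperature with membrane potential dye containing 100 uM RO 20-1724. Compound exposure was 30 min, and depolarization was read as fluorescence at 590 nm.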
HEK293 cAMP cs: qHTS Assay for Agonists of the Thyroid Stimulating Hormone Receptor: Activators of Intracellular cAMP Concentrations in Parental HEK 293 | Potency, µM (top dose mostly 57.1 µM), for the others: at the highest dose activation, actives largely listed as activators | parental HEK293 CNG cAMP sensor, membrane potential fluorescence | AID 938, 2007 | actives 2.5% (n = 73,000); also: potency is read from the fitted curve at half-maximal effect; % of control where 0% means no effect; nearly all actives have a fitted effect of over 55% in size
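Parental HEK 293 cells stably expressing a modified CNG channel (no TSHR) report cAMP rise as membrane depolarization. Membrane potential dye with 100 uM RO 20-1724 was loaded for 60 min at room temperature, then compound added for 30 min; fluorescence read at 590 nm.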
Tau fil binding: qHTS Assay for Tau Filament Binding | recombinant tau filaments, thioflavin S fluorescence, 15 h; filaments grown with octadecylsulfate alongside compound | Potency, µM (titrated, usually from 57.1 µM), inactives show top-dose activity change, negative = inhibition | Microtubule-associated protein tau (Homo sapiens), P10636 | actives 2% (n = 71,000);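 also: potency is read from the fitted curve at half-maximal effect; % is scaled to controls: 0 for no effect and ±100 for the full control effect; actives lower thioflavin S fluorescence by blocking filaments or displacing dye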
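Quantitative HTS: thioflavine S signal from ODS-induced tau filaments, excited at 450 nm, emission 510 nm. Conditions: 1 uM tau, 30 uM ODS, 15 h at 37 C, pH 7.4.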
parental cAMP: Confirmation Concentration-Response Assay for Agonists of the Thyroid Stimulating Hormone Receptor: Activators of Intracellular cAMP Concentrations in Parental HEK 293 | activity change, negative = inhibition, % at 32.9 µM | parental HEK293 CNG biosensor, cAMP membrane potential fluorescence | shares compounds with TSHR agonist | AID 953, 2007 | 150 tested, under 10 active
Starred values were filed as active, the others as inactive; ? = inconclusive; nt = no result given; [ ] = another dose, or the depositor's remark. Unless noted, calls follow the shape of the dose curve; as a rule, active = well fitted curve in the direction sought with a large enough effect; inconclusive = small, poorly fitted or top-dose-only effect, or another doubt; inactive = no such curve, though single readings can be large; an effect the other way counts as inactive or inconclusive.

SMILES	CRE-bla Fsk	ERK AVP inh	TSHR agonist	HEK293 cAMP cs	Tau fil binding	parental cAMP
Cc1nn(C)c(C)c1S(=O)(=O)N(CC(=O)Nc1nccs1)c1ccc(C(C)C)cc1	-17%	-28%	7.9µM*	9%	111%	-9
Cc1ccc(N(CC(=O)NCc2ccco2)S(=O)(=O)c2ccccc2)cc1	-8%	18%	?	?	-2%	-7
O=C(O)c1cc(=O)[nH]c(=S)[nH]1	3%[7.6 µM]	-2%[11.5 µM]	2%[11.4 µM]	-4%[11.4 µM]	10%[11.4 µM]	nt
CCSCCOC(=O)C1=C(C)N(C)C(=O)NC1c1cc(OC)ccc1OC (configuration not stated)	7%	?	25µM*	13%	15%	8
O=C1C(=O)c2ccccc2C(O)=C1Cc1ccccc1	-5%[7.6 µM]	19%[11.5 µM]	2%[11.4 µM]	-5%[11.4 µM]	-1%[11.4 µM]	nt
Cc1onc(-c2ccccc2Cl)c1C(=O)Nc1ccc(-n2nncc2-c2ccco2)cc1	5%	-10%	6.3µM*	-6%	?	-3
Cc1cnc(NC(=O)c2ccc3c(c2)C(=O)N(Cc2ccco2)C3=O)s1	-6%	-27%	-19%	-12%	-24%	-11[25.6 µM]
CN(C)CCCCN1CCc2c(n(C)c3ccccc23)C1=O	-3%[7.6 µM]	-4%[11.5 µM]	4%[11.4 µM]	12%[11.4 µM]	13%[11.4 µM]	nt
Cc1onc(-c2ccccc2)c1C(=O)N1CCCSC1=Nc1ccccc1	-8%	-4%	?	?	6%	19
N=c1c(C(=O)NCc2ccc(F)cc2)cc2c(=O)n3ccccc3nc2n1Cc1ccco1	?	-2%	-42%	0%	?	-69[25.6 µM]
COC(=O)c1cc(C(=O)OC)cc(N2C(=O)CC(Sc3nc(C)cc(C)n3)C2=O)c1 (configuration not stated)	10%	-21%	25µM*	0%	-10%	-8
COc1cc(OC)cc(-c2nnc(SCC(=O)N(C(C)C)C(C)C)o2)c1	7%	0%	25µM*	24%	7%	17
Cn1c(=O)c2[nH]c(CS(=O)(=O)Cc3nc4c([nH]3)c(=O)n(C)c(=O)n4C)nc2n(C)c1=O	3%[7.6 µM]	-6%[11.5 µM]	-3%[11.4 µM]	-9%[11.4 µM]	276%[11.4 µM]	nt
COc1cc2c(cc1OC)C1=C(C#N)CN(CC(=O)O)CN1CC2	?	-26%	12%	5%	6%	nt
Cc1oc(-c2cccc(Cl)c2)nc1CN1CCCC(C(=O)NC(C)c2ccc3c(c2)OCCO3)C1 (configuration not stated)	?	?	5%	9%	264%	9[25.6 µM]
O=C(CSc1nc2ccccc2n1CC(=O)N1CCCC1)NCc1ccc2c(c1)OCO2	0%	49%	0%	9%	7%	nt
COc1ccc(C2Nc3ccccc3C(=O)N2Cc2ccco2)cc1COc1ccc(NC(C)=O)cc1 (configuration not stated)	13%	-2%	0.63µM*	18%	112%	22
CCn1c2ccccc2c2nnc(NCCCO)nc21	?	-12%[11.5 µM]	0%[11.4 µM]	12%[11.4 µM]	1%[11.4 µM]	nt
COc1cc2c(N3CCOCC3)cc(O)c(CC(=O)Nc3ccccc3)c2cc1OC	-5%	2%	32µM*	25%	12%	-11
Cn1c(C(=O)OCC(=O)NCCc2ccccc2)cc2sccc21	-5%	-9%	?	?	33%	nt
COc1cc(/C=N/n2c(SC)nnc(C(C)(C)C)c2=O)ccc1O	?	-30%	0%	-5%	6%	-8[25.6 µM]
O=C(CSc1nnc(-c2ccncc2)n1Cc1ccco1)OC1CCCCC1	-3%	-12%	?	?	-4%	nt
CN(Cc1ccco1)C(=O)Cn1c(=O)oc2cc(S(=O)(=O)NCc3ccccc3)ccc21	-7%	19%	25µM*	12%	3%	-4
Brc1ccc(Oc2nnnn2-c2ccccc2)cc1	-1%	22%	25µM*	21%	-6%	20
CCc1ccccc1NC1=NCC(=O)N1Cc1ccc(OC)cc1	0%	-9%	7.9µM*	27%	2%	-6
O=C1c2ccccc2C(=O)N1Cc1nc(-c2ccccc2)no1	?	6%	21%	4%	-2%	21[25.6 µM]
O=c1cc(-c2ccccc2)oc2cc(O[C@@H]3O[C@H](CO)[C@@H](O)[C@H](O)[C@H]3O)c(O)c(O)c12	nt	-5%	nt	nt	nt	nt
O=C(Cc1cccs1)NCc1ccco1	-2%	-15%	21%	18%	1%	nt
